Screen size: about 10,000 compounds; about 25 (0.2%) were called active.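 How the source made its calls: active means compound among top-ranked inhibitors of TNF-induced VCAM-1 adhesion protein staining, with the hit upheld by image or statistical review; inactive means the rest, including hits rejected on review.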 For the sample, actives were picked, then their nearest neighbours and some compounds at random.

The nature of this test: suppression of endothelial VCAM-1 upregulation – cell-based, plate reader, pooled HUVEC, TNFa stimulus (AID 454). As to conditions: HUVEC TNFa-induced VCAM-1 surface immunofluorescence; stronger effect = higher value,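 compound tested at 5 µM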.
Usually inhibition stands for the relative decrease from the control value, in per cent. As for `COc1ccc(CCn2c(N)c(C#N)c3nc4ccccc4nc32)cc1OC`, the inhibition entry was “inactive”.

Turning to `CCC(C)(C(=O)NC1CCCCC1)N(Cc1ccco1)C(=O)c1cnccn1` (configuration not stated), the inhibition entry is “inactive”.

For `COc1ccc(-c2cc(C(F)(F)F)nc(SCCC(=O)N3CCOCC3)n2)cc1`, the inhibition entry was “inactive”. With `O=C(NC1CC1)c1cccc(Nc2ccc(-c3ccc4c(c3)OCCO4)nn2)c1`, the inhibition result is “inactive”.

In the case of `COc1ccc(C2CC(c3ccc(Cl)cc3Cl)n3nc(N)nc3N2)cc1` (configuration not stated), the inhibition result is “inactive”.

Regarding `O=C(CN(c1ccc(F)cc1)S(=O)(=O)c1ccc2c(c1)OCCO2)Nc1cccnc1`, the inhibition entry was “inactive”. Consider `CC1CCCN(S(=O)(=O)c2ccc(C(=O)Nc3nnc(-c4ccccc4Cl)o3)cc2)C1` (configuration not stated), for which the inhibition was 77.1% (active). The entry for `COC(=O)C1=C(C)N(c2ccc(C(=O)OC)cc2)C(=O)C1` is “inactive”; for `Clc1cccc(-c2nnc3sc(-c4ccccc4)nn23)c1` it is “inactive”. For `Cc1nnc(SC(=O)N2c3ccccc3Sc3ccccc32)s1`, the inhibition was 92.2% (active). Regarding `COc1ccc(CN2C(=O)[C@@H]3C(c4ccc(F)cc4)=NO[C@@H]3C2=O)cc1`, the inhibition result was “inactive”. Take `CC(Oc1ccc(Cl)cc1Cl)c1nc(-c2ccc(NC(=O)c3cccnc3)cc2)no1` (configuration not stated): the inhibition is 72% (active). The entry for `S=c1[nH]nc(-c2ccco2)n1-c1cccc2ccccc12` is “inactive”; for `COC(=O)c1[nH]c2cc(OC)ccc2c1NC(=O)CCN1CCCCC1` it is “inactive”; for `CCC(C(=O)NC(C)CCc1ccco1)n1nc(C)n2c(cc3occc32)c1=O` (configuration not stated) it is “inactive”.

With `CCC(=O)N(Cc1ccco1)c1nc(-c2cc(OC)ccc2OC)cs1`, the inhibition result is “inactive”. For `O=c1[nH]c2sc3c(c2c2nncn12)CCCC3`, the inhibition result was “inactive”.

Consider `O=C(COc1ccccc1Cl)NCc1ccco1`, for which the inhibition result is “inactive”. For `CCCCc1oc2ccccc2c1C(=O)c1cc(I)c(OCCN(CC)CC)c(I)c1` the value was 85.9% (active); for `CC(=O)Oc1ccc(CCC(C)OC(C)=O)cc1` (configuration not stated), “inactive”. `COc1ccc(-c2cc(C(=O)NCc3ccc(Cl)cc3)no2)cc1OC`: the inhibition entry is “inactive”. As for `O=C(NCCC1=CCCCC1)c1cc2c(s1)CS(=O)(=O)C2`, the inhibition entry is “inactive”. Turning to `COc1cccc(OCCn2ccnc2)c1`, the inhibition result was “inactive”.

Take `COc1ccc(OC)c(C2C(C(=O)Nc3cccnc3)=C(C)NC3=C2C(=O)CCC3)c1` (configuration not stated): the inhibition result is “inactive”. For `CCc1oc2ccccc2c1C(=O)c1cc(Br)c(O)c(Br)c1` the value was “inactive”.

`Cc1ccc(-c2cc(C(F)F)nc(N3CCC(C)CC3)n2)cc1`: the inhibition entry was “inactive”. With `O=C(Nc1nc2c(s1)CCc1ccccc1-2)c1cccs1`, the inhibition entry is “inactive”.

Regarding `Cc1[nH]n(C(N)=S)c(=O)c1C(c1ccccc1)C(C#N)C#N` (configuration not stated), the inhibition entry is “inactive”. For the molecule `COc1ccc(C(=O)N2CCN(c3nc4cc(C)ccc4cc3C#N)CC2)c(OC)c1`, the inhibition result is “inactive”. As for `CCOC(=O)c1[nH]c(C)c(C(=O)Nc2ccc(C)c(Cl)c2)c1C`, the inhibition entry is “inactive”. As for `O=C(Nc1ccc(-c2noc(-c3cccs3)n2)cc1)c1cccnc1`, the inhibition entry is “inactive”. On to `Cn1c(=O)cc(OCCCC(=O)Nc2ccc3c(c2)OCCO3)c2ccccc21`, for which the inhibition result is “inactive”. The entry for `COc1ccc(N(CC(=O)Nc2cc(C)ccc2C)S(=O)(=O)c2c(C)nn(C)c2C)cc1` is “inactive”; for `O=C1c2ccccc2C(Nc2ccc(F)c(Cl)c2)N1Cc1ccco1` (configuration not stated) it is “inactive”; for `CCOc1cc(-c2nc3ccccn3c2NCC2CCCO2)ccc1O` (configuration not stated) it is “inactive”. For the molecule `CCCn1c(NC(=O)C2COc3ccccc3O2)nc2ccccc21` (configuration not stated), the inhibition entry is “inactive”. Regarding `CCOc1cc2[nH]c(=S)n(CC3CCCO3)c(=O)c2cc1OCC` (configuration not stated), the inhibition entry was “inactive”. The entry for `Cc1nnc(NC(=O)C2CCCO2)s1` (configuration not stated) is “inactive”; for `COC(=O)C1=C(C)NC(=O)C1(NC(=O)c1cccnc1)C(F)(F)F` (configuration not stated) it is “inactive”.

Consider `C=C(Cl)COc1ccc2c(C)cc(=O)oc2c1`, for which the inhibition entry is “inactive”. Consider `Oc1c(C(c2ccccc2)N2CCc3ccccc3C2)sc2ncnn12` (configuration not stated), for which the inhibition result was “inactive”.

Take `COc1ccc(C(=O)Cn2c(N3CCCCC3)nc3c2c(=O)n(C)c(=O)n3C)cc1OC`: the inhibition entry is “inactive”.

With `Clc1ccc(Cl)c(-c2nn3c(Cn4cnc5ccccc54)nnc3s2)c1`, the inhibition result was “inactive”.

In the case of `CCOC(=O)C(NC(=O)CC)(Nc1ccc(S(=O)(=O)Nc2onc(C)c2C)cc1)C(F)(F)F` (configuration not stated), the inhibition result is “inactive”. For `Cc1cc(C)nc(SCc2nnc(SCc3ccccc3Cl)o2)n1` the value was “inactive”; for `CCOc1ccccc1NC(=O)CCN1CCN(S(=O)(=O)c2ccc(Br)cc2)CC1`, “inactive”. Consider `COc1ccccc1NC(=O)CSc1nnc(-c2ccncc2)n1CC1CCCO1` (configuration not stated), for which the inhibition result was “inactive”. With `C1=CC2CC1CC2CN1CCN(c2ccccc2)CC1` (configuration not stated), the inhibition result is “inactive”. For `COC(=O)c1ccc(CSc2nc3c(cnn3-c3ccc(F)cc3)c(=O)[nH]2)o1` the value was “inactive”. In the case of `O=C(Nc1sccc1C(=O)NCc1ccco1)c1cccnc1`, the inhibition result was “inactive”. `O=c1nc(N2CCCC2)nc(Nc2ccccc2)[nH]1`: the inhibition entry is “inactive”. The entry for `Cn1c(-c2ccccc2)cc(=O)c2ccccc21` is “inactive”; for `COc1cc(/C=C/C(=O)CC(=O)/C=C/c2ccc(O)c(OC)c2)ccc1O` it is 85.5% (active). The entry for `CCc1ccccc1NC(=O)CN(c1cccc(OC)c1)S(C)(=O)=O` is “inactive”.

With `COc1ccc(Cc2nc(-c3ccc(NC(=O)c4cccnc4)cc3)no2)cc1`, the inhibition entry was “inactive”. The entry for `CN(C)/C=C(\C#N)c1nc2ccccc2[nH]1` is “inactive”; for `CC1=CCC2C(=O)N(c3nc(C)cc(C)n3)C(=O)C2C1` (configuration not stated) it is “inactive”.

`CS(=O)(=O)c1ncc(Cl)c(C(=O)Nc2ccc(N3CCOCC3)cc2)n1`: the inhibition is 97.8% (active). Turning to `COc1ccc(-c2nc3c(c(=O)n(C)c(=O)n3C)n2CC2CC(c3ccccc3)=NO2)cc1OC` (configuration not stated), the inhibition was 73.1% (active).

Regarding `Cc1nnc(SCCn2c(N3CC(C)CC(C)C3)nc3c2c(=O)n(C)c(=O)n3C)s1` (configuration not stated), the inhibition entry is “inactive”.

Consider `CCOC(=O)c1ccc(NC(=O)CSCc2ccco2)cc1`, for which the inhibition entry is “inactive”. The entry for `CCCCNC(=O)OC(C)CNC(=O)Oc1cccc(C)c1` (configuration not stated) is “inactive”; for `CSc1ccc(Cn2nnc(C(=O)NCc3ccccc3)c2N)cc1` it is “inactive”. For `CCOC(=O)c1cc2c(=O)n3ccccc3nc2n(CC(C)C)c1=NC(=O)c1ccco1` the value was “inactive”; for `CC1CCN(C(=O)CN2C(=O)C(C)(C)Oc3ccc(C(=O)NC4CCCC4)cc32)CC1`, “inactive”; for `CCC1CCCCN1S(=O)(=O)c1ccc(C(=O)Nc2nnc(-c3cccs3)o2)cc1` (configuration not stated), “inactive”. For `CCCC(=O)Nc1cccc(NC(=O)CN2CCN(c3ccccc3OC)CC2)c1` the value was “inactive”. In the case of `CSc1ccccc1NC(=O)CN(c1ccccc1)S(=O)(=O)N(C)C`, the inhibition entry is “inactive”. The entry for `Cc1c(C)c2ccc(OC3CCCCC3=O)cc2oc1=O` (configuration not stated) is “inactive”; for `Cc1cccc(NC(=O)c2cc(NC(=O)c3ccco3)ccc2N2CCCCC2)c1` it is “inactive”. With `CCOC(=O)c1ccccc1NC(=O)c1ccc2c(=O)n3c(nc2c1)CCCCC3`, the inhibition result was “inactive”.

On to `Cn1c(=O)[nH]c(=O)c2[nH]c(CN3CCN(C(=O)c4ccco4)CC3)nc21`, for which the inhibition result was “inactive”.

`CS(=O)(=O)N1CCc2cc(C(=O)N3CCCCC3)ccc21`: the inhibition result is “inactive”. The entry for `CCN1CCN(C(c2ccc(F)cc2)c2nnnn2Cc2cccs2)CC1` (configuration not stated) is “inactive”; for `COCCn1c(COc2ccc(Cl)cc2)nnc1SCC(N)=O` it is “inactive”. Turning to `COc1cc(C2N=C(c3ccccc3)NO2)cc(Br)c1O` (configuration not stated), the inhibition result is “inactive”.

For `COc1ccccc1NC(=O)N1CCN(c2cccc(C(F)(F)F)c2)CC1`, the inhibition entry is “inactive”. With `Cn1nc(-c2ccc(N3CCCCC3)c(NC(=O)c3ccco3)c2)c2ccccc2c1=O`, the inhibition was 83.4% (active). As to `CCOC(=O)C1CCN(c2c(NC3CCCc4ccccc43)c(=O)c2=O)CC1` (configuration not stated), the inhibition result was “inactive”. Consider `Cc1cc(C)nc(SC2=CS(=O)(=O)c3ccccc32)n1`, for which the inhibition was 91% (active). For `CCCC1Cc2c(sc3ncnc(N)c23)CO1` (configuration not stated), the inhibition entry was “inactive”. Take `COc1ccc(CCNc2nc(N3CCOCC3)nc(N3CCOCC3)n2)cc1OC`: the inhibition result is “inactive”. As to `Oc1ccc(Nc2nc(-c3ccc(O)cc3)cs2)cc1`, the inhibition was 106% (active).

Regarding `CCOC(=O)CSc1nc2cccnc2n1-c1ccc(F)cc1`, the inhibition entry was “inactive”. Consider `O=S(=O)(Nc1ccccn1)c1ccc(Oc2ccccc2)cc1`, for which the inhibition result was “inactive”. On to `N/C(Cn1nnc(-c2ccccc2)n1)=N\O`, for which the inhibition entry is “inactive”. On to `CCOC(=O)C(C(C)=O)c1nc(C)nc2c1nnn2Cc1ccccc1Cl` (configuration not stated), for which the inhibition entry was “inactive”.

In the case of `Cc1nnc(SCC(=O)NCc2ccccc2)s1`, the inhibition entry is “inactive”. The entry for `CCOc1ccccc1N1CCN(c2nc3ccccc3nc2C(C#N)C(=O)OC)CC1` (configuration not stated) is “inactive”; for `Cn1c(=O)c2c(nc(NCCCO)n2CCc2ccccc2)n(C)c1=O` it is “inactive”. On to `Cc1cc(O)c(C2(C(F)(F)F)NCCNC2=O)cc1C` (configuration not stated), for which the inhibition entry was “inactive”. As to `CCOC(=O)c1nn(-c2sc(C(=O)OC)c(C)c2C(=O)OC)cc1O`, the inhibition entry is “inactive”. `CCOc1cc(C2Nc3ccccc3C(=O)N2c2ccccc2OC)ccc1O` (configuration not stated): the inhibition result was “inactive”. With `O=C(c1ccco1)N1CCN(c2c(-c3ccccc3)c3cc(Cl)ccc3[nH]c2=O)CC1`, the inhibition is 86.3% (active). With `OC1(c2cccc(C(F)(F)F)c2)CCNCC1`, the inhibition result is “inactive”. Turning to `O=C(CN(Cc1ccc(F)cc1)C(=O)Cn1nnc2ccccc21)NCC1CCCO1` (configuration not stated), the inhibition result was “inactive”. On to `CCOC(=O)N1CCN(C(=O)COc2cc(=O)n(C)c3ccccc23)CC1`, for which the inhibition result is “inactive”.

On to `c1cc2c(cc1Nc1nc(-c3ccc4c(c3)OCO4)cs1)OCCO2`, for which the inhibition result was “inactive”. For `COCC(C)NC(=O)CCS(=O)(=O)c1nc(-c2ccc(OC)cc2)cc(C(F)(F)F)n1` (configuration not stated), the inhibition was 91.4% (active). Turning to `CN(c1ccc(OCc2nnc(-c3ccccc3)o2)cc1)S(=O)(=O)c1ccccc1`, the inhibition entry is “inactive”. With `CCCCc1c(O)nc(N2CCN(Cc3ccccc3)CC2)[nH]c1=O`, the inhibition result was “inactive”. In the case of `CCOC(=O)c1sc(Nc2nc3c(OC)cccc3s2)nc1C`, the inhibition was 73.7% (active). For `COc1cccc(-c2nc(CS(=O)(=O)CC(=O)N3CCN(c4ccccn4)CC3)c(C)o2)c1` the value was “inactive”. For `CCN(CC)C(=O)c1ccc(O)c(OC)c1` the value was “inactive”; for `COc1cc(C2Nc3cccc4cccc(c34)N2)cc(OC)c1O`, 73.4% (active). In the case of `COc1ccccc1CC(=O)NCc1ccc2c(c1)OCO2`, the inhibition result was “inactive”. Consider `COc1ccc2nc(CC(C)(C)CC(=O)O)c[n+]([O-])c2c1`, for which the inhibition result is “inactive”.

(Values after PubChem BioAssay AID454 (Sanford-Burnham Center for Chemical Genomics, 2006).)
